Out of some 16,000 compounds screened, about 2,600 (16%) were called active. Inconclusive results (about 20%) are left out. A selection follows. A number with no mark means an inactive call. The call rests on the fitted dose curve; in most records, active means well fitted curve in the direction sought with a large enough effect; inconclusive means small, poorly fitted or top-dose-only effect, or effect the other way; inactive means no such curve, though single readings can be large or run the other way.
On the % scale 0 is the no-effect control and ±100 the full control effect.

The target in this assay is Cytochrome P450 2D6 (Homo sapiens) (UniProt P10635). Nature of the assay: Cytochrome panel assay with activity outcomes. The following applies: recombinant CYP, pro-luciferin dealkylation, luminescence, p450-cyp2d6; series mostly up to 57.1 µM.
Cytochrome P450 2D6 (Homo sapiens), sequence (P10635 whole entry, looked up): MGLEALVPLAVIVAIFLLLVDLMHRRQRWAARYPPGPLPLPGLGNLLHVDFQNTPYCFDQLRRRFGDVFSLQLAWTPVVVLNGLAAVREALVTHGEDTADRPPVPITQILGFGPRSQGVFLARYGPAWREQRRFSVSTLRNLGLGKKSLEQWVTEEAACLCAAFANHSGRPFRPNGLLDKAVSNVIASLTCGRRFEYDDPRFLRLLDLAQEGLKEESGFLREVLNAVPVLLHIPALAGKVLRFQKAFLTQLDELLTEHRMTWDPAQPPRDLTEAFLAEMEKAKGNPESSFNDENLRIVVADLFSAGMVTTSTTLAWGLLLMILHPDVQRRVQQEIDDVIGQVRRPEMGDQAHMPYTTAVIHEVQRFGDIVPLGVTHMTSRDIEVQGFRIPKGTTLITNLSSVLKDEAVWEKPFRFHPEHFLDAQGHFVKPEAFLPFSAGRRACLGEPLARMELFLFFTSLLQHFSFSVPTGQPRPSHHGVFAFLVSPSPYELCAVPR
For orientation: AC50 means the midpoint of the concentration-response curve, whichever way the signal moves. `C[C@@H](Cc1ccccc1)Nc1ncnc2c1ncn2[C@@H]1O[C@@H](CO)[C@H](O)[C@@H]1O`: the AC50 result was “inactive”.
Regarding `CN1CCN(c2ncc3ncc(=O)n(Cc4cccs4)c3n2)CC1`, the AC50 entry is “inactive”.
Take `CC(C)N(CC(=O)O)CC(=O)O`: the activity, negative = inhibition is 12.3% [at 11.4 µM].
On to `Clc1ccccc1NN(Cc1ccccn1)c1ccccc1Cl`, for which the activity, negative = inhibition is -11.2% [at 11.4 µM].
As for `Cn1c(=O)c2c(nc(N/N=C\c3ccccc3C(=O)O)n2C)n(C)c1=O`, the activity, negative = inhibition was 5.12% [at 11.4 µM].
Turning to `CCc1ccccc1OC[C@@H](O)CN[C@H]1CCCc2ccccc21`, the AC50 result is “inactive”.
Still for that read-out and setting: next, `NC1(C(=O)O)C[C@@H](C(=O)O)[C@H](C(=O)O)C1`: “inactive”; `c1ccc(Cc2nnc(Sc3ccccc3)c3ccccc23)cc1`: “inactive”; `Oc1cc2c(cc1O)[C@H](c1ccccc1)CNCC2`: “inactive”.
In the case of `Cc1ccc(C2CC(=O)c3cnc(N4CCc5ccccc5C4)nc3C2)cc1` (stereo unspecified), the AC50 entry was “inactive”.
Still for that read-out and setting: next, `Cc1ccccc1-c1ccc2ncnc(N(C)C)c2c1`: 20 µM (active).
Same read-out and setting: next, `c1ccn(-c2ccc(N3CCOCC3)cc2)c1`: “inactive”; `CCOC(=O)N1CCN(C(=O)c2ccc(NC(C)=O)cc2)CC1`: “inactive”.
`CC(C)[C@H](Sc1nc(N)nc2nc[nH]c12)C(=O)O`: the activity, negative = inhibition is 2.46% [at 11.4 µM].
Regarding `Cn1c(N)c(N=Nc2ccc(S(N)(=O)=O)cc2)c(=O)n(C)c1=O`, the activity, negative = inhibition is 5.11% [at 11.4 µM].
With `Cc1nnc(SCC(=O)N2CC(=O)Nc3ccccc32)n1Cc1ccccc1`, the AC50 entry was “inactive”.
Take `Cc1nc2cnc(N3CCOCC3)nc2n(C)c1=O`: the AC50 entry was “inactive”.
Same read-out and setting: next, `COc1ccc(NC(=O)c2ncn[nH]2)cc1`: “inactive”.
Take `COc1ccc(NC(=O)COc2ccc(CNCCCN3CCOCC3)cc2OC)cc1`: the AC50 entry was “inactive”.
On the same count and under the same terms, next, `Cn1c(=O)oc2cc(S(=O)(=O)NCCC(=O)N3CC=C(c4ccccc4)CC3)ccc21`: “inactive”.
The same measure, in the same setting: to `CN(CCCNC(=O)c1cccn2c(=O)c3ccccc3nc12)Cc1ccccc1` belongs 2.24 µM (active).
For `O=C(OCC(=O)c1cccs1)c1cccc(C(=O)OCC(=O)c2cccs2)n1`, the AC50 is 4.47 µM (active).
Still for that read-out and setting: to `COc1ccc(C(C(=O)NC2CCCC2)N(C(=O)c2snc(-c3ccc(F)cc3)c2N)c2ccc(F)cc2)cc1` (stereo unspecified) belongs “inactive”.
On the same count and under the same terms, next, `COC(=O)c1ccc(NC(C)=O)o1`: “inactive”; `CN1CCC(N(C)C(=O)CCc2nc3ccccc3c(=O)[nH]2)CC1`: “inactive”.
Same read-out and setting: to `COC(Cc1nnc(SC)n1-c1ccccc1)OC` belongs “inactive”; to `COc1ccc(-n2c(=O)c(-c3ccc(F)cc3)nc3cnc(OC)nc32)cc1`, “inactive”.
With `CCOC(=O)C1=C(C)NC(=O)N[C@@H]1c1coc2cc(C)cc(C)c2c1=O`, the activity, negative = inhibition was 0.866% [at 11.4 µM].
On to `CC(C)=C[C@H]1[C@@H](C(=O)Oc2ccccc2C(C)C)C1(C)C`, for which the activity, negative = inhibition is 0.868% [at 11.4 µM].
Same read-out and setting: to `CC(=O)[C@@H](C)CCO[C@@]1(C)OCC[C@@H]1C` belongs 0.323% [at 11.4 µM].
On to `O=C(Oc1ccccc1)N1CCC2(CC1)CN(c1ncccn1)C2`, for which the AC50 entry is “inactive”.
For `Cc1ccc(NC(=O)NNS(=O)(=O)c2ccc(Br)cc2)cc1`, the AC50 result was “inactive”.
With `COc1ccc(C2/C(=C(/O)c3ccccc3)C(=O)C(=O)N2CC(C)O)c(OC)c1` (stereo unspecified), the AC50 entry was “inactive”.
On the same count and under the same terms, next, `CCOc1cc(/C=C2/SC(=O)N(CC(=O)N3CCc4ccccc4C3)C2=O)ccc1OCC(=O)O`: “inactive”.
Still for that read-out and setting: next, `c1cnc(Nc2nc(-c3ccc4ccccc4c3)cs2)nc1`: “inactive”.
Same read-out and setting: to `Clc1ccccc1OCCCCN1CCCC1` belongs 11.2 µM (active); to `Cc1noc(C)c1C(=O)N1CCC2(CCCN(Cc3ccccc3)C2)CC1`, “inactive”; to `Oc1ccc(CNCc2ccccc2)c2cccnc12`, 1.58 µM (active).
Take `CCSc1nnc(NC(=O)COc2ccc3ccccc3c2)s1`: the AC50 entry was “inactive”.
Same read-out and setting: next, `CC(C)c1cccc2cc3c(nc12)-c1cccc(=O)n1C3`: “inactive”; `Cc1cccc2c1OCC/C2=N\NC(=O)COc1ccccc1`: “inactive”.
For the compound `O=C(c1csnn1)N1CCC[C@@]2(CCN(Cc3nccs3)C2)C1`, the AC50 is 5.01 µM (active).
On the same count and under the same terms, to `COc1ccc2c(c1)N(CC[C@H]1CCCCN1C)c1ccccc1S2` belongs 0.0501 µM (active).
On the same count and under the same terms, to `Nc1nc(-c2cccs2)cs1` belongs “inactive”; to `C=CCn1c(P(=O)(O)c2ccccc2)nc2ccccc21`, “inactive”; to `CCSc1nc2ccccc2n1C(=O)/C=C\c1ccc(OC)c(OC)c1`, “inactive”.
Still for that read-out and setting: next, `Cc1cc(C)c(S(=O)(=O)N2CCN(c3ccc([N+](=O)[O-])c(NCC4CCCO4)c3)CC2)c(C)c1` (stereo unspecified): “inactive”; `Cn1c(=O)c(-c2ccccc2)nc2cnc(N3CCNCC3)nc21`: “inactive”; `COC(=O)COc1ccsc1C(=O)OC`: “inactive”.
Regarding `COc1ccc(CNc2ncncc2-c2cccnc2)c(OC)c1`, the AC50 was 15.8 µM (active).
On the same count and under the same terms, next, `Cc1nnc(SCC2=C(C(=O)O)N3C(=O)[C@@H](NC(=O)Cn4cnnn4)[C@@H]3SC2)s1`: “inactive”; `CC(C)(C)NC[C@H](O)COc1cccc2c1CCC(=O)N2`: “inactive”; `COCCNC(=O)C(c1ccc(C)o1)N(CC1CCCO1)C(=O)Cn1nnc2ccccc21` (stereo unspecified): “inactive”.
Same read-out and setting: to `CCCCOC(=O)Nc1ccc(C)c(Cl)c1` belongs “inactive”; to `Cn1c(-c2ccc(F)cc2)cnc1NCc1ccc(F)cc1`, 0.0355 µM (active); to `Cc1ccc(Cl)c(Nc2ccccc2C(=O)O)c1Cl`, “inactive”.
Regarding `Fc1ccc(CSc2nnc(-c3cc4c(s3)-c3ccccc3CC4)o2)cc1`, the AC50 entry is “inactive”.
The same measure, in the same setting: to `O=C(c1cccc(F)c1)N1CCC2(CC1)CN(Cc1ccccc1)C2` belongs 5.01 µM (active).
On the same count and under the same terms, next, `CCCCCCC(C)n1cc(C(C)=O)c(=O)[nH]c1=O` (stereo unspecified): “inactive”.
On to `COc1cccc(C(c2c(C)[nH]n(-c3ccccc3)c2=O)c2c(C)[nH]n(-c3ccccc3)c2=O)c1O`, for which the AC50 entry was “inactive”.
Regarding `CCOc1ccccc1-n1nnnc1SCC(=O)Nc1cc(C)on1`, the AC50 result is “inactive”.
On the same count and under the same terms, to `O=P(O)(COc1ccccc1)COc1ccccc1` belongs “inactive”; to `Cc1ccc(C)c(CN2C(=O)C3CCCN3c3ccc(S(=O)(=O)N4CCOCC4)cc32)c1` (stereo unspecified), “inactive”.
Still for that read-out and setting: next, `CC(=O)NCCNc1ncnc2ccc(-c3ccccc3Cl)cc12`: 15.8 µM (active); `CCCCN(C)CCCNC(=O)CCn1nc(-c2ccccc2)ccc1=O`: “inactive”; `CCOC(=O)c1c(C)nc2c(c1-c1ccc(OC)cc1)C(=O)CC(C)(C)C2`: “inactive”.
Consider `O=S(=O)(O)CCCc1cccc2ccccc12`, for which the activity, negative = inhibition is 7.84% [at 11.4 µM].
As for `CCC1NC(=S)N(C2CCCCC2)C1=O` (stereo unspecified), the AC50 result was “inactive”.
The same measure, in the same setting: to `CCCC(O)(CCC)C(=O)NN1CCCCC1` belongs “inactive”; to `COc1cccc(C=NC=Nc2cccc(OC)c2)c1`, “inactive”; to `COc1ccc(NC(=O)c2cc3n(n2)C(C(F)(F)F)CC(c2ccc4c(c2)OCO4)N3)cc1OC` (stereo unspecified), “inactive”.
Still for that read-out and setting: next, `CCCCCCc1c(C[C@H](N)C(=O)O)o[nH]c1=O`: “inactive”.
On the same count and under the same terms, to `O=C(NCCCN1CCN(c2cccc(Cl)c2)CC1)C1CCC(=O)N1Cc1ccccc1Cl` (stereo unspecified) belongs 5.01 µM (active).
`COC(=O)[C@@]1(Cc2ccccc2)[C@@H]2C(=CC(=O)[C@H]2CC(=O)C(=O)N(C)C)CN1C(=O)c1ccccc1`: the AC50 result was “inactive”.
Take `CN(C)C(=O)c1ccc(-c2cncnc2NCCc2cnc[nH]2)cc1`: the AC50 was 0.794 µM (active).
Turning to `CCNc1ncc2nc(-c3ccccc3)c(=O)n(Cc3ccc(F)cc3)c2n1`, the AC50 result was “inactive”.
Same read-out and setting: next, `CCOC(=O)[C@H](N)/C=C(\C)CP(=O)(O)O`: 2 µM (active).
Same read-out and setting: next, `O=C(Nc1ccccc1)/C(=C\c1ccncc1)NC(=O)c1ccccc1`: “inactive”; `Cc1ccc(S(=O)(=O)/N=C(/Nc2c(C)n(C)n(-c3ccccc3)c2=O)c2ccc(Cl)cc2)cc1`: “inactive”; `CC(C)c1ccc(Cn2ccc3c4c(N)nc(NC5CC5)nc4ccc32)cc1`: 1 µM (active).
The same measure, in the same setting: next, `CN(C)C(=O)c1ccc(-c2nc(NC3CCNCC3)c3ccccc3n2)cc1`: “inactive”.
On to `COc1cc(/C=N/NC(=O)c2cccc([N+](=O)[O-])c2)ccc1OCc1ccc(C)cc1`, for which the AC50 entry was “inactive”.
Same read-out and setting: to `Cc1ccccc1C(=O)NN(C)c1nc2ccccc2nc1C(F)(F)F` belongs “inactive”.
With `COC(=O)N1CCC2(CC1)CCN(c1ncccn1)CC2`, the AC50 result was “inactive”.
Same read-out and setting: to `CCC/C=C(\CCC)C(NC(=O)c1ccc(C(F)(F)F)cc1)c1ccccc1` (stereo unspecified) belongs 7.94 µM (active).
Still for that read-out and setting: next, `CC(NC(=O)CCSc1nc(-c2ccc3c(c2)OCO3)cc(C(F)(F)F)n1)c1ccccc1` (stereo unspecified): 1 µM (active); `O=C(COc1ccc2ccccc2c1Br)NNC(=O)Nc1ccccc1`: “inactive”; `CN(C)c1ccc(-c2ccc3ncnc(-n4ccnc4)c3c2)cc1`: 20 µM (active).
In the case of `COC(=O)C/C=C\[C@@H](C)[C@@H](/C=N\OC[C@@H](C)[C@H](OCc1ccccc1)C(C)C)OC`, the activity, negative = inhibition was -9.09% [at 11.4 µM].
Turning to `COc1cccc(OCCCOc2ccccc2C(C)C)c1`, the AC50 entry is “inactive”.
For the compound `Cc1ccc(-c2nc3c(=O)n(C)c4ccccc4c3o2)cc1`, the AC50 entry is “inactive”.
Still for that read-out and setting: next, `CC1(C(=O)CSc2nc3ccccc3s2)CCC(=O)O1` (stereo unspecified): “inactive”; `CC1(C)O[C@H]2C[C@@H]3[C@H]4CCC5=CC(=O)CC[C@@]5(C)[C@]4(F)[C@@H](O)C[C@@]3(C)[C@@]2(C(=O)CCl)O1`: “inactive”.
Same read-out and setting: next, `CSc1nc2n(n1)C(c1cccc(F)c1)C(C(=O)Nc1ccc(C)cc1C)=C(C)N2` (stereo unspecified): “inactive”; `COc1cccc(-c2ccc3ncnc(NC4CCNCC4)c3c2)c1`: “inactive”; `Clc1ccc(COC(Cn2ccnc2)c2ccc(Cl)cc2Cl)c(Cl)c1` (stereo unspecified): 1 µM (active).
The same measure, in the same setting: to `COCC(=O)N1CCC2(CCCN(C(=O)Nc3cccc(F)c3)C2)CC1` belongs “inactive”.
Turning to `CCOC(=O)c1sc(NC(C)=O)nc1-c1ccccc1`, the AC50 result is “inactive”.
Still for that read-out and setting: next, `CCOC(=O)n1c(=O)n(Cc2c(Cl)cccc2Cl)c2ccccc21`: “inactive”.
Still for that read-out and setting: to `CSc1nc(C)c(CCOC(=O)c2cccc(C)c2)c(=O)[nH]1` belongs “inactive”.
The same measure, in the same setting: to `CS(=O)(=O)Nc1cccc(-c2ccc3ncnc(N4CCOCC4)c3c2)c1` belongs “inactive”.
